MgrA-DNA mod – S. aureus MgrA activity modulators, primary screen, biochemical, S. aureus Newman, fluorescence polarization; MgrA-DNA binding; inhibition, % (concentration not given with the values); AID 602314, 2012; hit rate 0.13% among 84,000; in the data active = inhibition above about 30%, passing the limit was not always enough;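 also: higher means less MgrA bound to DNA so lower polarization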
A number is an active result; 0 = inactive. The full list was thinned out, with hits kept by preference.

SMILES	MgrA-DNA mod
O=C1c2cccc3c(N4CCCC4)ccc(c23)C(=O)N1c1ccccc1	0
Cc1[nH]c2ccccc2c1C(c1ccccc1)N1CCN(C)CC1 (centres undefined)	0
CC(C)NC(=O)c1c(Cl)nc2sccn12	0
COC(=O)c1ccc2c3c(cccc13)CC2	0
BrCCOC1OCCOC1OCCBr (centres undefined)	0
COC(=O)N1c2ccccc2C=CC1C#N (centres undefined)	0
O=C(Oc1ccccc1-c1cnc2ccccc2n1)c1ccc(F)cc1	0
COc1ccc2c3c(cccc13)C(=O)CC2	69.0
O=C(c1cccc2c1NC(c1ccc(Br)cc1)C1CC=CC21)N1CCOCC1 (centres undefined)	0
COC(=O)c1cc(C(=O)OC)c(C(=O)OC)cc1C(=O)OC	0
CC1=NN(c2cccc(C(=O)O)c2)C(=O)/C1=C/c1ccc(-c2cccc(Cl)c2C)o1	96.0
O=C(O)CC(c1ccsc1)n1cccc1 (centres undefined)	0
CC1(C)CC(=O)C2=C(C1)NC1=C(C(=O)CC(C)(C)C1)C2c1cccs1	0
COc1cc(/C=C2\CCc3ccccc3C2=O)cc(OC)c1OC	0
CC(C)(O)C1Cc2cc(/C=C/C(=O)O)c(O)cc2O1 (centres undefined)	0
Cc1cc(C)c2cc(C(=O)N3CCC(N4CCCCC4)CC3)[nH]c2c1	0
CC1=NN(c2cccc(C(=O)O)c2)C(=O)/C1=C\c1ccc(-c2cc([N+](=O)[O-])ccc2C)o1	0
CC(C)c1ccc(/C=C/C(=O)O)cc1	0
Cc1ccc(C)n1C(CC(=O)O)c1ccsc1 (centres undefined)	61.3
N#C/C(=C\C=C\c1ccco1)C(N)=S	99.9
CCOC(=O)c1ncn(Cc2ccccc2)c1N	0
CC(C)c1cc2cc(/C=C/C(=O)O)c(O)cc2o1	60.4
O=C(CSC1=NCCS1)Nc1ccc(Cl)cc1C(F)(F)F	0
COC(=O)c1ccsc1N	70.7
Cc1cccc(C(=O)OCCN2C(=O)c3cccc4c(N5CCOCC5)ccc(c34)C2=O)c1	0
SMILES	MgrA-DNA mod
N#C/C(=C/c1cn(CCC(N)=O)c2ccccc12)c1ccc(C#N)cc1	0
O=[N+]([O-])c1cccc(/C=C/c2nc(C=Nc3cc(Cl)ccc3Cl)c(O)o2)c1	0
Cc1ccc2nc(SCC(=O)N(c3ccccc3)C(C)C)[nH]c2c1	0
O=c1c(-c2ccc(Oc3ccccc3)cc2)[n+]([O-])c2ccccc2n1O	0
Cc1ccccc1OCC(=O)N1CCOCC1	0
N#CC(C#N)=C(N)/C(C#N)=C/c1ccco1	0
O=S(=O)(c1cc(Br)c(Cl)s1)N1CCOCC1	0
COC(=O)c1ccc([C@@H]2Nc3c(C)cccc3[C@@H]3C=CC[C@@H]32)cc1	0
Cc1ccc(C)n1CCN1CCN(S(=O)(=O)c2cc(Br)c(Br)s2)CC1	0
CC1(C)CC(=O)C2=C(C1)OC(N)=C(C#N)C2c1ccccc1 (centres undefined)	0
O=C(CCCn1c(=O)c2cccn2c2ccccc21)NCC1CCCO1 (centres undefined)	0
COc1ccc(Cc2n[nH]c(=S)n2-c2ccc(Cl)cc2)cc1OC	0
COc1cc(/C=C2/C(=O)N(c3ccc(F)cc3)N=C2C)ccc1OCc1ccc(F)cc1	0
Cc1ccc(C)n1C(CC(=O)O)c1ccc(F)cc1 (centres undefined)	0
CC(Sc1nnnn1-c1ccccc1)C(=O)O (centres undefined)	0
CCOC(=O)CSCc1cn2cc(Cl)ccc2n1	0
O=C(O)C1Nc2c(I)cccc2C2C=CCC12 (centres undefined)	101.3
CC1=NN(c2cccc(C(=O)O)c2)C(=O)/C1=C\c1ccc(-c2ccc(Cl)c(C(=O)O)c2)o1	0
CCOC(=O)C1=C(CCl)OC(N)=C(C#N)C1c1ccccc1F (centres undefined)	0
O=C1c2cccc3c(N4CCNCC4)ccc(c23)C(=O)N1c1ccc(Cl)cc1	59.8
CCOC(=O)COc1c(Cl)cc(/C=C2/N=C(c3ccco3)OC2=O)cc1OCC	0
COC(=O)c1sccc1O	0
CC1(C)CC(=O)C2=C(C1)OC(c1cccs1)C(C#N)=C2N (centres undefined)	98.5
c1ccc(CSc2nnnn2-c2ccccc2)cc1	0
O=C1C=CC(=O)C(Sc2nnnn2-c2ccccc2)=C1	74.9
SMILES	MgrA-DNA mod
COc1ccc(NC(=O)/C(C#N)=C/C=C/c2ccco2)cc1	0
O=C(O)Cn1c(SCCOc2ccc(Cl)cc2)nc2ccccc21	0
CCOC(=O)/C(N=Nc1cc(Cl)cc(Cl)c1)=C(\C)O	0
Cc1cccc(N2C(=O)c3cccc4c(N5CCNCC5)ccc(c34)C2=O)c1	0
C=CCn1c(-c2ccco2)nn(C2CC(O)(O)C3OCC2O3)c1=S (centres undefined) (tested in a mixture with another compound)	0
O=C(NCCN1CCOCC1)c1ccc(-n2cccn2)cc1	0
CCOc1cc(/C=C2/C(=O)ON=C2C)cc(Cl)c1OCc1ccc(F)cc1	54.4
CC(C)(C)C(=O)C1C2C3COC(O3)C(=O)C2C2C=Cc3ccccc3N21 (centres undefined)	41.5
CSc1sc(C(=O)NCC2CC2)c(-c2cccs2)c1C#N	0

High-throughput results (PubChem BioAssay)
